From PubChem BioAssay (EPA / NIEHS)
Inconclusive results are not listed. Active and inactive are the calls of the source. How the source made its calls: active means hit-call score of the fitted dose curve at least 0.9, where 1 is the maximum; inconclusive means response in the unintended direction; inactive means score below 0.9.

Key:
[1] = TOX21_p53_BLA_p2_viability: Viability Assessment in the Tox21 HCT-116 p53 Agonism Beta-lactamase Assay, Phase 2 (AID 2283591);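 further: actives lower the ATP signal meaning cytotoxicity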
Summary of the method: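 HCT-116 p53-bla cells (4000/well) rested 5 h at 37C, then received compounds in DMSO (217-fold dilution) for 16 h at 37C, 5% CO2. After the CCF4 read, CellTiter-Glo was added; ATP luminescence was read after 30 min at room temperature.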

[2] = biological target: Cellular tumor antigen p53 (Homo sapiens) (UniProt P04637); assay: TOX21_p53_BLA_p2_ratio: Tox21 HCT-116 p53 Agonism Beta-lactamase Assay, Ratio, Phase 2 (AID 2283592)
Summary of the method: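 An inducible beta-lactamase reporter in HCT116 cells signals p53 pathway activation. After 16 h chemical exposure at 37C, cells load CCF4-AM substrate for 2 h at room temperature; activity is the cleaved/uncleaved emission ratio relative to DMSO.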

[3] = biological target: Cellular tumor antigen p53 (Homo sapiens) (UniProt P04637); assay: TOX21_p53_BLA_p3_ratio: Tox21 HCT-116 p53 Agonism Beta-lactamase Assay, Ratio, Phase 3 (AID 2283596)
Summary of the method: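 HCT116 p53-bla cells (4000/well) given compound in DMSO (217-fold dilution) after 5 h, incubated 16 h at 37C. CCF4-AM substrate 2 h at room temperature; 460/530 nm emission ratio, gain fitted against DMSO.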

[4] = TOX21_p53_BLA_p4_viability: Viability Assessment in the Tox21 HCT-116 p53 Agonism Beta-lactamase Assay, Phase 4 (AID 2283597);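 further: hits lower the luminescence signal meaning cytotoxicity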
Summary of the method: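 Compound exposure of HCT116 cells lasts 16 h at 37C, 5% CO2, with DMSO stocks diluted 217-fold. Cellular ATP is then quantified by CellTiter-Glo luminescence after 30 min at room temperature.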

[5] = biological target: Cellular tumor antigen p53 (Homo sapiens) (UniProt P04637); assay: TOX21_p53_BLA_p5_ratio: Tox21 HCT-116 p53 Agonism Beta-lactamase Assay, Ratio, Phase 5 (AID 2283599)
Summary of the method: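 HCT-116 cells carrying a p53-inducible beta-lactamase reporter were seeded at 4000 cells/well and dosed after 5 h with compound in DMSO (217-fold dilution). After 16 h at 37C, CCF4-AM substrate was added for 2 h, and the 460/530 nm emission ratio was scored as gain-of-signal versus DMSO.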

[6] = TOX21_p53_BLA_p5_viability: Viability Assessment in the Tox21 HCT-116 p53 Agonism Beta-lactamase Assay, Phase 5 (AID 2283600)
Summary of the method: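 Counter-readout for cytotoxicity: ATP-dependent luminescence from CellTiter-Glo, read in the beta-lactamase wells after 30 min at RT, following a 16 h compound exposure at 37C.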

[7] = biological target: Cellular tumor antigen p53 (Homo sapiens) (UniProt P04637); assay: TOX21_p53_BLA_p4_ratio: Tox21 HCT-116 p53 Agonism Beta-lactamase Assay, Ratio, Phase 4 (AID 2283601)
Summary of the method: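 HCT116 cells carrying an inducible beta-lactamase reporter were plated at 4000 cells/well, rested 5 h, then exposed to compounds in DMSO (217-fold dilution) for 16 h at 37C. CCF4-AM substrate was loaded 2 h at room temperature; 460/530 nm emission ratio scored gain-of-signal versus DMSO.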

Measured: AC50

Sequence of Cellular tumor antigen p53 (Homo sapiens) (P04637 whole entry, looked up): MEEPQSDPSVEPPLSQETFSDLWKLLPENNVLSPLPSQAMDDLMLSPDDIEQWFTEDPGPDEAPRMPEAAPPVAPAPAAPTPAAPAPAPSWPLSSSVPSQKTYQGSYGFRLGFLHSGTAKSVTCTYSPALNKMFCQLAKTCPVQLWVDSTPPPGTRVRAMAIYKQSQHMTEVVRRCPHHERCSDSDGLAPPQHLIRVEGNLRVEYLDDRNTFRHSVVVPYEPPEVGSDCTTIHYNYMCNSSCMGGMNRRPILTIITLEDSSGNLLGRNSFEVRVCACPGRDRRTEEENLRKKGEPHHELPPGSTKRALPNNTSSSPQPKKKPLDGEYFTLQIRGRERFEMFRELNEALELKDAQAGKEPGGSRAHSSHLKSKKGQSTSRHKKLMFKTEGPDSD

O=C(Nc1ccc(C(=O)O)c(O)c1)c1ccccc1
inactive: all assays above

CC(=O)OC[C@H]1O[C@@H](n2ncc(=O)[nH]c2=O)[C@H](OC(C)=O)[C@@H]1OC(C)=O
active: [2] 2.04 µM | [3] 3.15 µM | [5] 2.02 µM | [7] 2.61 µM
inactive: [1] | [4] | [6]

O=C=Nc1ccc(Cc2ccc(N=C=O)cc2)cc1
inactive: all assays above

CCN(CC)CCOc1ccc2nc(N(C)C)sc2c1
not listed: [7]
inactive: all other assays above

c1ccc2cc(C3=NCCN3)ccc2c1
not listed: [6] | [7]
inactive: all other assays above

NCc1ccccc1CC(=O)N[C@@H]1C(=O)N2C(C(=O)O)=C(CSc3nnnn3CC(=O)O)CS[C@H]12
not listed: [7]
inactive: all other assays above

Oc1cc(O)c2c(c1)O[C@H](c1ccc(O)c(O)c1)[C@H](O)C2
not listed: [7]
inactive: all other assays above

CCN(Cc1ccccc1)c1ccccc1
inactive: all assays above

FC(F)OC(Cl)C(F)(F)F (configuration not stated)
inactive: all assays above

CCCCCCOc1ccccc1C(N)=O
not listed: [7]
inactive: all other assays above

Clc1nnc(Cl)c2ccccc12
not listed: [7]
inactive: all other assays above

CC(C)(C)C1(CCc2ccc(Cl)cc2)CO1 (configuration not stated)
not listed: [6] | [7]
inactive: all other assays above

COc1ccc(OC)c(C(O)CNC(=O)CN)c1 (configuration not stated)
not listed: [7]
inactive: all other assays above

C=C1CC[C@H](O)C/C1=C/C=C1\CCC[C@]2(C)[C@@H]([C@H](C)CC[C@@H](O)C(C)(C)O)CC[C@@H]12
active: [1] 20.1 µM | [2] 24.5 µM | [3] 26.9 µM | [4] 17.9 µM | [5] 22.5 µM | [6] 17.2 µM | [7] 21.1 µM

CCCCCCCCCCCCCCCCOCCOCCOCCOCCOCCOCCOCCOCCOCCOCCOCCOCCOCCOCCOCCOCCOCCOCCOCCOCCO
active: [1] 30.1 µM | [2] 29.5 µM | [3] 11.7 µM | [4] 34.5 µM | [5] 41.4 µM | [6] 33.3 µM | [7] 43.5 µM

Nc1cc(Cl)c([N+](=O)[O-])cc1O
inactive: all assays above

Cc1c(C(C)C)c(=O)n(-c2ccccc2)n1C
not listed: [7]
inactive: all other assays above

C=CC1=C(C)C2=CC3=NC(=C(CC(=O)[O-])C4=NC(=C(C)C4=C([O-])[O-])C=c4[n-]c(c(C)c4CC)=CC1=N2)[C@@H](CCC(=O)[O-])[C@@H]3C.[Cu+2].[Na+].[Na+].[Na+]
inactive: all assays above

CC(C)C(O)C(C)(C)CO (configuration not stated)
inactive: all assays above

Cc1nc(NS(=O)(=O)c2ccc(N)cc2)nc(C)c1Br
not listed: [7]
inactive: all other assays above

CC(=O)Oc1cccc(O)c1
not listed: [7]
inactive: all other assays above

O=C(O)[C@@H]1C[C@H](CP(=O)(O)O)CCN1
not listed: [6] | [7]
inactive: all other assays above

ClC(Cl)(Cl)c1ccc(C(Cl)(Cl)Cl)cc1
not listed: [7]
inactive: all other assays above

CCOc1ccc2nc(N)sc2c1
not listed: [7]
inactive: all other assays above

O=C(O)CCC(=O)c1ccc(-c2ccccc2)cc1
not listed: [7]
inactive: all other assays above

CCCCOC(=O)CC
not listed: [7]
inactive: all other assays above

C[C@@H]1NC(=O)[C@@H](N)CNC(=O)[C@H](C2CCNC(N)=N2)NC(=O)/C(=C/NC(N)=O)NC(=O)[C@H](CNC(=O)C[C@@H](N)CCCN)NC1=O (some centres not stated)
inactive: all assays above

NC(=O)[C@H]1O[C@@H](O)[C@H](O)[C@@H](O)[C@@H]1O
not listed: [7]
inactive: all other assays above

CN(C)CCOC(c1ccc(Cl)cc1)c1ccccn1 (configuration not stated)
not listed: [6] | [7]
inactive: all other assays above

CC(=O)O[C@H]1C[C@@]2(C)[C@@H](C[C@@H](O)[C@H]3[C@@]4(C)CC[C@@H](O)[C@@H](C)[C@@H]4CC[C@@]32C)/C1=C(\CCC=C(C)C)C(=O)O
not listed: [7]
inactive: all other assays above
